# Compound activity: PubChem, National Center for Advancing Translational Sciences (NCATS)
# Shown are actives, neighbours in structure and some others; about 17% of the full set was active somewhere.
# TDP1 cell CPT = growth inhibition of DT40 Tdp1-/-;hTDP1 cells with camptothecin (screen for TDP1 inhibitors) | AID 686979 | 420,000 tested, 12% active | Potency, µM (titrated, usually from 46.2 µM), for the others: at the top dose activity change, negative = growth inhibition, hits mostly inhibitors | chicken DT40 Tdp1-/-;hTDP1 cells + 20 nM CPT, ATP luminescence, 48 h; note: % is set by controls: 0 for no effect and ±100 for the full control effect; nearly all actives have a fitted effect of over 55% in size
#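 Chicken DT40 Tdp1-/- cells stably complemented with human TDP1 were seeded at 400 cells/well in medium containing 20 nM camptothecin, exposed to pin-transferred compounds, and grown at 37 °C for at least 48 hr. Viability was read as ATP luminescence.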
# ATXN2 expr inh = ATXN2 expression inhibition. HEK-293 ATXN2-luciferase reporter, luminescence, 24 h. 360,000 tested, 0.72% active. AID 1745845. Potency, µM (series often up to 57 µM), for the others: top-dose activity change, negative = inhibition, hits mostly inhibitors; note: % is set by controls: 0 for no effect and ±100 for the full control effect; nearly all actives have a fitted effect of over 55% in size
#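 ATXN2-luciferase reporter cells (luciferase flanked by upstream and downstream ATXN2 gene portions) were treated 24 h at 37 °C with compounds at up to 57 uM. SteadyGlo luminescence gave expression; GF-AFC fluorescence gave viability.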
# S2 tox = reduces viability in counter-screen for ATXN expression inhibitors | AID 651635 | Potency, µM (doses to about 56.7 µM), usual class: cytotoxic | 400,000 tested, 0.49% active | S2 cells (HEK-293 line with an ATXN2-luciferase reporter) viability, CellTiter-Fluor protease fluorescence, 24 h; note: nearly all actives have a fitted effect of over 40% in size
# HepG2 viability = counter-screen for TGF-b inhibitors: cytotoxicity in HepG2 cells. Potency, µM (doses to about 46.1 µM), inactives show at the highest dose activity change, negative = cytotoxicity, hits mostly cytotoxic. 410,000 tested, 0.76% active. AID 588856. HepG2 CAGA-GFP viability, ATP luminescence, 18 h
#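 HepG2 CAGA-GFP cells (1000/well, DMEM with 1% FBS) received compound, then TGF-beta at 500 pg/mL final, and were incubated 18 hours at 37 degrees C. Viability was read by CellTiter-Glo luminescence. Media-only wells were set as complete cell-killing and DMSO as no toxicity.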
# DT40 TDP1 no CPT = qHTS for Inhibitors of human tyrosyl-DNA phosphodiesterase 1 (TDP1): qHTS in cells in absence of CPT; AID 686978, 2013; DT40 Tdp1-/- hTDP1 cells, no CPT, ATP luminescence, 48 h; Potency, µM (highest dose often 46.2 µM), without a hit: at the top dose activity change, negative = growth inhibition, actives largely listed as inhibitors; 420,000 tested, 15% active; note: % is set by controls: 0 for no effect and ±100 for the full control effect; nearly all actives have a fitted effect of over 55% in size
#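 Chicken DT40 Tdp1-/- cells stably complemented with human TDP1 were seeded at 400 cells/well with DMSO in place of 20 nM camptothecin. After compound pinning, cells grew at least 48 hr at 37 °C; viability read by CellTiter-Glo luminescence.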
# TGFb SMAD3 inh = blocks TGF-b signaling; HepG2 CAGA-GFP TGF-b/SMAD3 reporter, GFP fluorescence, 18 h; TGF-beta stimulated, 500 pg/mL final; Potency, µM (highest dose often 46.1 µM), for inactives: top-dose activity, negative = inhibition, most hits filed as inhibitors; 410,000 tested, 1.2% active; note: % is set by controls: 0 for no effect and ±100 for the full control effect; nearly all actives have a fitted effect of over 65% in size
#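 TGF-beta reporter screen: HEPG2 CAGA-GFP, 1% FBS, 500 pg/mL TGF-beta final, 18 h; per-cell GFP summed per well; curves fitted and categorized by class.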
# * marks the source's active call; other numbers are inactive results; i = inactive; ? = inconclusive; . = no result given; [ ] = remark or other dose. Calls come from the whole dose curve; as a rule, active = well fitted curve in the direction sought with a large enough effect; inconclusive = small, poorly fitted or top-dose-only effect, or another doubt; inactive = no such curve, though single readings can be large; an effect the other way counts as inactive or inconclusive. Potency is the fitted concentration of half-maximal effect.
SMILES,TDP1 cell CPT,ATXN2 expr inh,S2 tox,HepG2 viability,DT40 TDP1 no CPT,TGFb SMAD3 inh
O=C(Nc1ccccc1C(=O)NCc1ccccc1)c1ccccc1Br,23µM*,2%,i,-28%,?,-9%
COc1ccc(NC(=O)CN(C)CC(=O)Nc2cccc3ccccc23)c(OC)c1,?,4%,i,-2%,?,-18%
CC(C)(C)C(=O)NCc1ccc(C(=O)CSc2nnc(-c3ccncc3)n2C2CC2)s1,-10%,11%,i,2%,-31%,18%
CCOc1c(Cl)cc(CNCC(C)C)cc1OC,-1%,-2%,i,-2%,-20%,-6%
CC(C)(C)c1ccc(C(=O)NCCc2csc3nc(-c4ccccc4F)nn23)cc1,21µM*,0%,?,-22%,?,18µM*
CCCCN(Cc1ccco1)C(=O)c1cc2c(s1)-c1c(C)cccc1OC2,?,?,i,-22%,23µM*,?
COc1ccc(OCc2nc3ccccc3n2Cc2ccccc2Cl)cc1,?,-25%,i,-40%,?,?
Cc1ccc(COC(=O)CN2C(=O)NC3(CCCCC3C)C2=O)cc1 (stereo unspecified),4%,0%,i,12%,-20%,26%
Cc1ccc(S(=O)(=O)Nc2cc(Cl)c3oc4c(c3c2)CCCC4)cc1,?,-21%,?,-106%,13µM*,?
CSc1cccc(NC(=O)c2ccc(Cl)nc2)c1,-21%,49%,i,-14%,?,-2%
CCn1ncc([C@@H]2C[C@H]3CN(Cc4cccc(Cl)c4)C(=O)[C@]34CCCN24)c1C,?,1%,i,-2%,-28%,6%
CCCCNC(=O)C1(C)CCCCN1C(=O)c1c(Cl)cccc1Cl (stereo unspecified),?,5%,i,4%,13µM*,-4%
COc1ccc(/C=N/n2cc(-c3ccccc3)nc2N)cc1,3.3µM*,-1%,?,-10%,5.2µM*,-23%
O=C(Cn1ncc(Cl)c(Cl)c1=O)NC(=O)NC1CCCCC1,2.9µM*,?,30µM*,-52%,2.9µM*,?
NC(=O)c1nsc(C(=O)N(CC(=O)NC2CCCC2)Cc2ccc3c(c2)OCO3)c1N,-1%,.,i,7%,?,14%
CC(C)c1ccc(C(=O)NNC(=O)c2ccncc2)cc1,-7%,-3%,i,16%,-2%,-17%
Cc1csc(NC(=O)c2cn3ccccc3n2)n1,?,4µM*,i,-64%,?,0%
COc1cc2c(cc1OC)C(=O)C(Br)CC2 (stereo unspecified),3.7µM*,.,?,16µM*,4.6µM*,?
CNc1cncc(-c2ccc(S(C)(=O)=O)cc2)n1,-22%,10%,.,1%,-18%,-4%
Cc1cccc(NC(=O)Cn2c(=O)n3nc(CCn4nc(C)cc4C)nc3c3ccccc32)c1,18µM*,-2%,?,-14%,13µM*,12%
COc1cccc(CNC(=O)[C@@H]2CCCN2C(=O)[C@@H]2CCCN2C(=O)c2cccs2)c1,-12%,0%,i,.,-18%,.
O=C(CSc1nc2cc(S(=O)(=O)N3CCOCC3)ccc2o1)Nc1c(F)cccc1F,21µM*,-14%,i,-15%,21µM*,0%
COc1ccc2[nH]c(=O)c(CN(C(=O)c3cccc(Cl)c3)c3cccc(C)c3)cc2c1,16µM*,2%,i,-14%,18µM*,-11%
COc1ccc(-c2cc(C(=O)N3CCCCCC3)no2)cc1,-22%,0%,i,-14%,-2%,12%
Cc1ccc(C)n1-c1c(C(=O)NN)cnn1-c1ccccc1,10%,-13%,i,0%,-28%,-16%
SMILES,TDP1 cell CPT,ATXN2 expr inh,S2 tox,HepG2 viability,DT40 TDP1 no CPT,TGFb SMAD3 inh
CC(C)c1ccc(CN2CCC3(CCC(CNC(=O)c4ccn(C)n4)O3)CC2)cc1 (stereo unspecified),?,.,i,.,?,.
O=C(NC1CCCC1)C(c1ccsc1)N(Cc1ccccc1)C(=O)Cc1cccs1 (stereo unspecified),18µM*,18%,i,11%,13µM*,?
Cc1cc(C(=O)Cn2ncc(Cl)c(Cl)c2=O)c(C)n1CC(F)(F)F,4.6µM*,?,?,-42%,3.7µM*,?
Cc1cc(C)c2cc(CN(Cc3ccc4c(c3)OCO4)Cc3nnnn3Cc3ccco3)c(=O)[nH]c2c1,?,5%,i,-28%,?,0%
CN1c2ccccc2-c2nc3ccccc3n2C1c1ccccn1 (stereo unspecified),16µM*,3%,i,-16%,16µM*,-16%
O=C1/C(=C/Nc2ccc3c(c2)OCO3)CCc2ccccc21,26µM*,6%,i,-68%,?,?
COc1ccc(NC(=O)C[C@H]2C(=O)N(c3ccc(OC)cc3)C[C@@H]2CSC)cc1,-23%,-14%,i,-10%,?,-13%
CCOCCc1nnc(NC(=O)CCS(=O)(=O)c2ccccc2)s1,21µM*,12%,i,-23%,9.2µM*,?
Cc1cc(OC(C)C(=O)NCCc2c[nH]c3ccccc23)c2c(C)cc(=O)oc2c1 (stereo unspecified),16µM*,-22%,i,-30%,?,1%
COc1ccc(S(=O)(=O)N2CCc3ccccc32)cc1C(=O)Nc1cccnc1,6%,1%,i,3%,-14%,0%
CS(=O)(=O)N1CCC[C@@]2(CCN(c3ccccc3)C2)C1,-5%,.,.,.,?,.
COc1ccc(CCNC(=O)C2(c3cccs3)CCOCC2)cc1,-25%,-6%,i,0%,?,5%
CN(C)CCN1CCN(C2CN(Cc3cn(Cc4cccc(C(F)(F)F)c4)nn3)S(=O)(=O)C2)CC1 (stereo unspecified),-12%,4%,i,.,-13%,.
CC(=O)C[C@H]1c2cc(C(F)(F)F)ccc2S(=O)(=O)N1c1ccc(N(C)C)cc1,7.9µM*,7%,i,-4%,15µM*,-22%
COc1ccccc1N1CCN(C(=O)Cn2ncc3c2-c2cc(C)ccc2OC3)CC1,26µM*,-12%,.,-7%,21µM*,-20%
CC(C)n1ncc2c(C(=O)NCCOc3ccccc3F)cc(C3CC3)nc21,12µM*,-9%,i,-26%,3.3µM*,?
